# Source: PubChem BioAssay (Tox21)
# Results filed as inconclusive are left out. The source made the active and inactive calls. Unless noted, calls come from the whole dose curve; as a rule, active = well fitted cell-killing curve with a large enough effect in the repeat runs; inconclusive = weak or mixed curves, or effect the other way; inactive = no such curve, though single readings can be large or run the other way.
# Molecular target: Vitamin D3 receptor (Homo sapiens) (UniProt P11473)
# Experiment: qHTS assay to identify small molecule antagonists of the vitamin D receptor (VDR) signaling pathway (AID 743223; active = well fitted inhibition curve with a large enough effect in the signal ratio in the repeat runs, not every such curve was filed as active; the % refers to the signal ratio)
# Conditions: VDR-UAS-bla HEK293T, beta-lactamase FRET ratio, 16 h; series mostly up to 61 µM
# Summary of the method: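 Cells carrying a VDR-driven beta-lactamase reporter (VDR-bla) were co-treated with compound and 3 nM final 1alpha,25-dihydroxyvitamin D3 for 16 h at 37C; reporter activity was measured as FRET substrate fluorescence after 2 h at room temperature.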
# Potency is the fitted concentration of half-maximal effect.
# Chain of Vitamin D3 receptor (Homo sapiens) (P11473 whole entry, looked up): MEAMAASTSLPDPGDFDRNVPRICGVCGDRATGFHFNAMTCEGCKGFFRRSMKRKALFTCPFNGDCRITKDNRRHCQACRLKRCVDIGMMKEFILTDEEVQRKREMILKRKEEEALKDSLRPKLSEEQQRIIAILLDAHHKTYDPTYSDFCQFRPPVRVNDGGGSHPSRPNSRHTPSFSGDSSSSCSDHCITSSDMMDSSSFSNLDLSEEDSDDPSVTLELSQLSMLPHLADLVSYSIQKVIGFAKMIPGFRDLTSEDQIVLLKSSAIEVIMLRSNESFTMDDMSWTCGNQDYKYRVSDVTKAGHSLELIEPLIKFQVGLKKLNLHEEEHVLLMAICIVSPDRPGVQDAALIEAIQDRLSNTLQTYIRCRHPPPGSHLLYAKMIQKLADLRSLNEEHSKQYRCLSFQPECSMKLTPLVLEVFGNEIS
row,Structure (SMILES),Potency
1,O=C(CCCCCCCCc1cccnc1)N1CCC(C=C(c2ccccc2)c2ccccc2)CC1,inactive
2,S=C1NC=NC2N=CNC12 (stereo not given),inactive
3,CCCCCN=C(N)N/N=C/c1c[nH]c2ccc(OC)cc12,13.4 µM (active)
4,O=C1OC(=O)c2cc(-c3ccc4c(c3)C(=O)OC4=O)ccc21,inactive
5,C=CCc1cc(S(=O)(=O)c2ccc(O)c(CC=C)c2)ccc1O,inactive
6,O=[N+]([O-])c1ccc(O)c2ncccc12,9.52 µM (active)
7,Cc1cc(F)ccc1-c1cc(N2CC[C@@H](O)[C@H]2CO)ncc1N(C)C(=O)C(C)(C)c1cc(C(F)(F)F)cc(C(F)(F)F)c1,21.5 µM (active)

# Tested on: not listed separately
# Experiment: qHTS assay to identify small molecule agonists of the vitamin D receptor (VDR) signaling pathway - cell viability counter screen (AID 743224); note: nearly all actives have a fitted effect of over 50% in size
# Conditions: VDR-bla HEK293T viability, CellTiter-Glo luminescence, 16 h; series mostly up to 62.6 µM
# Summary of the method: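 Luminescence from CellTiter-Glo, read after 30 min at room temperature, reports viability of VDR-bla cells treated with compounds for 16 h at 37C in the wells used for the beta-lactamase FRET read.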
row,Structure (SMILES),Potency
1,CN(C[C@@H](CC[N+]12CCC(C3CCCCC3)(CC1)CC2)c1ccc(Cl)c(Cl)c1)C(=O)c1cc(C(F)(F)F)cc(C(F)(F)F)c1,17.4 µM (active)
2,CC(Cc1ccc(O)c(O)c1)C(C)Cc1ccc(O)c(O)c1 (stereo not given),inactive
3,CC1=C(/C=C/C(C)=C/C=C/C(C)=C\C(=O)O)C(C)(C)CCC1,inactive
4,Cc1cc(Br)ccc1NC(=O)CCl,12.3 µM (active)
5,CCCCC/C=C\C=C\C(=O)OCC,40.5 µM (active)
6,S=C1NC=NC2N=CNC12 (stereo not given),3.09 µM (active)
7,CCCCCN=C(N)N/N=C/c1c[nH]c2ccc(OC)cc12,29.8 µM (active)
8,O=C1OC(=O)c2cc(-c3ccc4c(c3)C(=O)OC4=O)ccc21,38.9 µM (active)
9,c1ccc2occc2c1,49 µM (active)
10,CCOc1ccc([N+](=O)[O-])cc1,49.7 µM (active)
11,O=C(Nc1ccccc1)c1cc(Cl)ccc1O,12.3 µM (active)
12,C[C@H]1O[C@@H](O[C@H]2CC[C@@]3(C)[C@H](CC[C@@H]4[C@@H]3C[C@@H](O)[C@]3(C)[C@@H](C5=CC(=O)OC5)CC[C@]43O)C2)C[C@H](O)[C@@H]1O[C@H]1C[C@H](O)[C@H](O[C@H]2C[C@H](O)[C@H](O[C@@H]3O[C@H](CO)[C@@H](O)[C@H](O)[C@H]3O)[C@@H](C)O2)[C@@H](C)O1,0.298 µM (active)
13,CN(C)CCOc1ccc(/C(=C(/CCCl)c2ccccc2)c2ccccc2)cc1,12.9 µM (active)
14,NCc1cccc(C2CCN(C(=O)c3ccc(C#Cc4ccccc4F)o3)CC2)c1,54.9 µM (active)
15,Cc1cc(F)ccc1-c1cc(N2CC[C@@H](O)[C@H]2CO)ncc1N(C)C(=O)C(C)(C)c1cc(C(F)(F)F)cc(C(F)(F)F)c1,10.8 µM (active)
16,C=C1C(CCl)(CCl)C2(Cl)C(Cl)C(Cl)C1(Cl)C2(Cl)Cl (stereo not given),21.6 µM (active)
17,COc1cc(/C=C/C(=O)CC(=O)/C=C/c2ccc(O)c(OC)c2)ccc1O,49.3 µM (active)
18,Cc1ccc2nc(-c3ccc(N)cc3)sc2c1S(=O)(=O)O,inactive
